# From PubChem BioAssay
# An excerpt weighted towards active compounds, which were near 19% of everything screened.
# DT40 TDP1 no CPT = qHTS for Inhibitors of human tyrosyl-DNA phosphodiesterase 1 (TDP1): qHTS in cells in absence of CPT. DT40 Tdp1-/- hTDP1 cells, no CPT, ATP luminescence, 48 h. Potency, µM (series often up to 46.2 µM), without a hit: top-dose activity change, negative = growth inhibition, most hits filed as inhibitors. 15% of 420,000 active. AID 686978, 2013; further: nearly all actives have a fitted effect of over 55% in size
#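 Readout: luminescence from CellTiter-Glo after 30 min in the dark at RT. Cells: DT40 Tdp1-/- with stable hTDP1, 400/well. Exposure: compounds alone, ≥48 hr, 37 °C.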
# TDP1 cell CPT = DT40-hTDP1 cell growth loss with CPT | Potency, µM (top dose mostly 46.2 µM), for inactives: at the top dose activity change, negative = growth inhibition, hits mostly inhibitors | chicken DT40 Tdp1-/-;hTDP1 cells + 20 nM CPT, ATP luminescence, 48 h | 12% of 420,000 active; further: nearly all actives have a fitted effect of over 55% in size
#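 Chicken DT40 Tdp1-/- cells complemented with human TDP1, 400 cells/well, exposed to compounds plus 20 nM camptothecin for at least 48 h at 37 C; viability read as ATP content by CellTiter-Glo luminescence.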
# HT1080 IDH1KD tx = kills HT-1080 cells with IDH1 knockdown; HT-1080 IDH1 knockdown viability, ATP luminescence, 48 h; Potency, µM (series often up to 46.1 µM), for inactives: at the top dose activity, negative = toxicity, actives largely listed as cytotoxic; 2% of 360,000 active;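 further: 0% = DMSO wells and -100% = cell-free medium wells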
#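 CellTiter-Glo luminescence after 48 h compound exposure at 37 degrees C of IDH1-knockdown HT-1080 cells in 5% FBS RPMI. %Activity scaled between DMSO wells and cell-free media wells, with curves fitted and assigned curve classes.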
# KB-3-1 cytotox = KB-3-1 parental cell cytotoxicity; KB-3-1 viability, CellTiter-Glo ATP luminescence, 72 h; Potency, µM (doses to about 46.1 µM), hits mostly cytotoxic; 1.4% of 400,000 active; further: nearly all actives have a fitted effect of over 60% in size
#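 Multi-concentration cytotoxicity screen in KB-3-1 cells grown in DMEM lacking phenol red with 10% FBS. After 72 h at 37 °C with compound, ATP-dependent luminescence was recorded.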
# KB-V1 cytotox = kills drug-selected multidrug resistant KB-V1 cells; KB-V1 MDR cells viability, CellTiter-Glo, 72 h; Potency, µM (top dose mostly 46.1 µM), actives largely listed as cytotoxic; 3.4% of 400,000 active; further: nearly all actives have a fitted effect of over 60% in size
#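 Following 72 h at 37 degrees C with compound, KB-V1 cell viability was read by CellTiter-Glo luminescence, medium being phenol-red-free DMEM plus 10% FBS; concentration-response parameters came from normalized, curve-fitted qHTS data.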
# HT1080NT lethal = kills 2HG-producing HT-1080-NT fibrosarcoma cells; Potency, µM (top dose mostly 46.1 µM), for the others: top-dose activity, negative = less viability, most hits filed as cytotoxic; 1.6% of 360,000 active; HT-1080-NT fibrosarcoma viability, CellTiter-Glo ATP luminescence, 48 h; AID 686970;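 further: NT is the 2HG producing partner of a matched IDH1 knockdown line; 0% = DMSO-treated cells and -100% = media-only wells without cells; nearly all actives have a fitted effect of over 55% in size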
#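 750 cells/well, RPMI + 5% FBS; 2 h settle, compound pin-transfer, 48 h at 37 degrees C. CellTiter-Glo 10 min RT, luminescence. Normalized to DMSO and media-only wells.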
# The depositor's hits bear a star; i = inactive; ? = inconclusive; nt = no result given; [ ] = another dose, or the depositor's remark. The call rests on the fitted dose curve; in most records, active means well fitted curve in the direction sought with a large enough effect; inconclusive means small, poorly fitted or top-dose-only effect, or another doubt; inactive means no such curve, though single readings can be large; an effect the other way counts as inactive or inconclusive. Unless noted, on the % scale 0 is the no-effect control and ±100 the full control effect; potency means the concentration at half of the fitted maximal effect.
SMILES,DT40 TDP1 no CPT,TDP1 cell CPT,HT1080 IDH1KD tx,KB-3-1 cytotox,KB-V1 cytotox,HT1080NT lethal
CC(C)c1ccc(NC(=O)CN2C(=O)c3cccc4cccc2c34)cc1,-6.9%,-17.3%,nt,nt,nt,nt
COc1cccc(-c2cnc(C(O)c3ccc(C(C)(C)C)cc3)[nH]2)c1 (centres undefined),18.4µM*,?,?,i,i,?
CCc1ccccc1NC(=O)CSc1nnc(CNC(=O)c2ccco2)n1C,9.6%,11.5%,11.1%,i,i,-4.1%
CCn1cc(C(=O)N2CCN(c3cc(Cl)ccc3C)CC2)c2cc(OC)c(OC)cc2c1=O,?,11.6µM*,nt,i,i,nt
Cc1cc(C)c(S(=O)(=O)N2CCCCC2CCNC(=O)C(=O)NCc2ccco2)c(C)c1 (centres undefined),16.4µM*,?,?,?,?,-22.1%
COc1cc2cc(/C=C/C(=O)c3ccco3)c(Cl)nc2cc1OC,4.61µM*,4.11µM*,-27.1%,?,?,?
CCOC(=O)c1c(C)[nH]c(C)c1S(=O)(=O)NC(CC)CN1CCOCC1 (centres undefined),15.7%,5.0%,13.5%,i,i,12.5%
CN(Cc1ccccc1)S(=O)(=O)c1ccccc1Br,-9.9%,-22.0%,-2.0%,i,i,1.6%
COc1ccccc1N1CCN(S(=O)(=O)CCNC(=O)Cc2ccc(Cl)cc2)CC1,23.1µM*,?,nt,nt,nt,nt
CCN1C(=O)C(O)(CC(=O)c2ccc3c(c2)OCCO3)c2ccccc21 (centres undefined),-19.9%,-7.5%,3.1%,i,i,3.4%
Cc1cccc(NC(=O)c2cc(-c3ccco3)nc3ccccc23)n1,18.4µM*,20.6µM*,-12.2%,i,i,-3.7%
Cc1ccc(-c2csc3ncnc(N4CCN(S(=O)(=O)c5ccc(C#N)cc5)CC4)c23)cc1,16.4µM*,?,13.1%,i,i,11.7%
Cc1ccc(C)c(S(=O)(=O)N2CCCCC2CCNC(=O)C(=O)NCCc2ccco2)c1 (centres undefined),?,?,-4.8%,i,i,-1.4%
COc1cccc(C(C)NC(=O)Nc2cccc(C(F)(F)F)c2)c1 (centres undefined),10.3µM*,20.6µM*,?,i,?,?
COc1cc(C(=O)NCC(=O)N/N=C/c2c(C)[nH]c3ccccc23)cc(OC)c1OC,25.9µM*,?,-4.5%,i,i,-1.4%
COc1ccc(-c2cccc3c2NC(=O)C3=O)cc1OC,14.6µM*,18.4µM*,5.6%,?,i,7.5%
Cc1ccc2c(Br)cc(Br)c(O)c2n1,8.41µM*,7.5µM*,nt,nt,nt,nt
COC(=O)c1ccc(COc2cccc3c2CCN(Cc2cccc(C)c2)C3=O)o1,?,?,-23.6%,?,16.4µM*,-19.0%
COc1ccc(CN2C[C@@H](CO)O[C@@H](n3cnc4c(NCCO)ncnc43)C2)cc1,-21.3%,?,6.5%,i,i,20.6%
CCOC(=O)c1c(C=O)c(C)n(Cc2ccccc2Cl)c1C,-15.3%,-5.2%,-12.0%,i,23.1µM*,0.4%
Cc1ccc(N(CC(=O)NC(C)C)C(=O)CCC(=O)Nc2nccs2)cc1C,-12.8%,-2.2%,11.7%,i,i,16.2%
Cc1c(C)n(Cc2ccccc2)c2ccc(C(=O)NCc3ccco3)cc12,16.4µM*,?,nt,?,?,nt
O=C(NCc1cccnc1)c1ccc(NC(=O)c2ccc(Br)cc2)cc1,14.6µM*,9.2µM*,5.8µM*,i,i,11.6µM*
Nc1nc2ccccc2n1C(=O)c1cccs1,?,?,-13.6%,i,?,?
CCNC(=O)CC1C(=O)N(c2ccc(F)cc2)C(=O)N1Cc1ccc(OC)cc1 (centres undefined),-8.3%,-0.6%,-0.2%,i,i,7.6%
SMILES,DT40 TDP1 no CPT,TDP1 cell CPT,HT1080 IDH1KD tx,KB-3-1 cytotox,KB-V1 cytotox,HT1080NT lethal
CCOC(=O)c1nnc2c(Br)c(-c3ccccc3)nn2c1C,?,?,6.1%,i,i,4.0%
CCOC(=O)c1noc2nc(C)n(CC(=O)Nc3cccc(OC)c3)c(=O)c12,3.8%,1.6%,nt,i,?,nt
Cc1cccc(CN2C[C@H](Sc3ccccn3)C[C@H]2C(=O)Nc2ccc3sc(C)nc3c2)c1,-19.7%,1.5%[9.04 µM],nt,nt,nt,nt
C/C=C1\COC(C(=O)NCc2cccc(OC)c2OC)(C(F)(F)F)C=C1C=C1CCCCC1 (centres undefined),16.4µM*,14.6µM*,?,i,i,?
CCCCCCc1cc2cc(C(=O)Nc3cccc(OC)c3)c(=O)oc2cc1O,3.66µM*,2.59µM*,4.9%,7.31µM*,6.51µM*,9.2%
COc1cc(SC)ccc1C(=O)NCC1CCCCC1,?,?,-7.9%,i,i,-2.4%
COc1ccc(N2C(=O)/C(=C/c3ccc([N+](=O)[O-])cc3)C=C2c2ccccc2)cc1,2.91µM*,3.66µM*,-1.5%,i,?,-2.3%
CCOC(=O)c1[nH]c(C)c(C(=O)c2ccc(C)cc2)c1C,2.06µM*,2.31µM*,1.26µM*,i,1.46µM*,1.78µM*
C=CCn1c(C)cc(C(=O)Cn2ncc(Cl)c(Cl)c2=O)c1C,4.11µM*,5.8µM*,3.26µM*,?,?,?
